In PubChem BioAssay (NCI):
The panel holds about 83,000 compounds, 20% with a hit somewhere; the sample as a whole holds those more often.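 Activity criterion: percent growth below 10, measured after cells in 96-well plates were exposed to a single compound concentration for 48 hours.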 Activity calls are given as the source filed them.

What was measured:
Assay in all cases: NCI-60 one-dose screen, 48 h (100 = growth as untreated, 0 = no growth, -100 = all killed)
Settings in all cases: 10 µM
[1] = tested on: SN12C renal
[2] = tested on: UO-31 renal
[3] = tested on: TK-10 renal
[4] = tested on: ACHN renal
[5] = tested on: CAKI-1 renal
[6] = tested on: A498 renal
[7] = tested on: CCRF-CEM leukemia
[8] = tested on: MOLT-4 leukemia
[9] = tested on: EKVX NSCLC
[10] = tested on: SR leukemia

Measured: growth

Clc1ccc2c(NCCCNc3nccc(Nc4ccc(Br)cc4)n3)ccnc2c1
inactive: [6] 19.6%
active: [1] -65.1% | [2] -72.3% | [3] -90.4% | [4] -90.6% | [5] -80.4% | [7] -24.5% | [8] -44.6%

CSC1=NCCCC1
inactive: [1] 110% | [2] 86.8% | [3] 125% | [4] 102% | [5] 115% | [6] 106% | [7] 103% | [8] 108%

NC(=S)N=Nc1c(O)c2ccccc2c2ccccc12
inactive: [2] 42.5% | [3] 116% | [4] 60.7% | [5] 83.5% | [6] 101% | [7] 106% | [8] 100%
active: [1] -88.7%

O=C(Nc1nc2ccccc2s1)Nc1ccc([N+](=O)[O-])cc1Cl
inactive: [9] 90.4% | [1] 78.8% | [3] 57% | [4] 88% | [6] 106% | [7] 57.7% | [8] 91.1% | [10] 48.3%

CCN(CC)CCNC(=O)c1ccc(NC(C)=O)cc1
inactive: [9] 100% | [1] 94.6% | [3] 103% | [5] 95.2% | [6] 78.7% | [7] 114% | [8] 107% | [10] 101%

c1ccc([I+]c2ccccc2)cc1
inactive: [1] 96.7% | [2] 45.9% | [3] 56.6% | [4] 77.1% | [5] 37.3% | [6] 65% | [7] 51.5% | [8] 62.9%

Cc1ccc(Nc2cc(C)nc(NCCCNc3ccnc4cc(Cl)ccc34)n2)cc1
active: [1] -81% | [2] -95% | [3] -94.7% | [4] -98.2% | [5] -87.2% | [6] -59.4% | [7] -27.8% | [8] -47.6%

COC(=O)C1=NNC(=S)N(c2cc(C)[nH]n2)C(=O)C1
inactive: [1] 96.3% | [2] 76.5% | [3] 114% | [4] 107% | [5] 92.5% | [6] 81.8% | [7] 91.8% | [8] 84.1%

COc1ccc(-c2nc3sc(C4CC4)nn3c2/C=C2/C(=O)Nc3ccc(OC)cc32)cc1
inactive: [1] 91.9% | [2] 75.6% | [3] 95.8% | [4] 78% | [5] 78.8% | [6] 49.4% | [7] 75.8%

C#Cc1ccc(-n2c(/C=C/c3cc(OC)cc(OC)c3)nc3ncccc3c2=O)cc1
inactive: [1] 81.8% | [2] 87.6% | [3] 81.6% | [4] 67.1% | [5] 95.8% | [6] 91.9% | [7] 69% | [8] 58.3%

Cn1c(C(N)=O)cc2c1-c1nc(Nc3ccccc3)ncc1CCC2
inactive: [1] 28% | [2] 12.5% | [3] 23.7% | [4] 25.6% | [5] 23.5% | [7] 43.5% | [8] 42.3%
active: [6] -43.8%

COc1ccc(-c2cc(-c3cccc(NS(C)(=O)=O)c3)nc(N)c2C#N)cc1
inactive: [9] 22% | [1] 43.3% | [3] 67.5% | [4] 36.4% | [7] 19% | [8] 19.7% | [10] 16.1%

CC1(C)OC2=C(CC1Br)C(=O)C(=O)c1ccccc12 (stereo not drawn)
active: [9] -40.1% | [1] -75.4% | [3] -22.6% | [5] -62.2% | [7] -23.1% | [8] -25.6%
inactive: [6] 101% | [10] 15.9%

COc1ccc(Nc2cc(C)nc(NCCCNc3ccnc4cc(Cl)ccc34)n2)cc1
active: [1] 1.94% | [2] -73.5% | [3] -83.9% | [4] -93% | [5] -69.6% | [6] -0.29% | [7] -21.9% | [8] -35.1%

C#Cc1ccc(-n2c(/C=C/c3ccc(O)c(OC)c3)nc3ncccc3c2=O)cc1
inactive: [1] 98.4% | [2] 73.9% | [3] 139% | [4] 97.3% | [5] 96% | [6] 94% | [7] 91.4% | [8] 86.1%

C(CCCC1=NCCO1)CCCC1=NCCO1
inactive: [1] 102% | [2] 90.9% | [3] 110% | [4] 105% | [5] 103% | [6] 101% | [7] 104% | [8] 105%

Cn1c([N+](=O)[O-])cnc1/C=C1\Oc2ccccc2C1=O
active: [1] -18.2% | [2] -39.3% | [3] -28.8% | [4] 3.1% | [5] -23% | [6] -3.16% | [7] 2.77%

COc1ccc(OC)c(/C=C/c2nc(SCc3ccccc3)n(-c3ccc(Cl)cc3)n2)c1
active: [5] 0.228%
inactive: [9] 74.3% | [1] 74.2% | [3] 105% | [4] 80.8% | [7] 24.2% | [8] 30.4% | [10] 19.5%

FC(F)(F)c1ccc(-c2cnc(Cl)nc2N2CCC3(CC2)OCCO3)cc1
inactive: [1] 103% | [2] 69.5% | [3] 89.8% | [4] 92.6% | [5] 86.5% | [6] 75.8% | [7] 91.1% | [8] 74%

COc1cc2c(cc1OCCCCCCN1CCN(CC(=O)Nc3ccc(Cl)cc3C(=O)c3ccccc3Cl)CC1)N=CC1CCCN1C2=O (stereo not drawn)
active: [9] -93.2% | [1] -90.2% | [3] -98.8% | [4] -100% | [5] -98.8% | [7] -66.3% | [8] -64% | [10] -70.2%

Nc1c(C(=O)Nc2cccc(Br)c2)sc2nc3c(cc12)C(O)CCC3 (stereo not drawn)
active: [6] -8.73%
inactive: [1] 37.3% | [2] 31.9% | [3] 56.7% | [4] 51.4% | [5] 25.6% | [7] 12.2% | [8] 14%

COc1ccc(-c2nc(-c3nc4cc(Cl)c(F)cc4[nH]3)c3ccccn23)cc1
inactive: [1] 66.3% | [2] 28% | [3] 64.7% | [4] 79.1% | [5] 67.1% | [6] 32.4% | [7] 35.6% | [8] 43.4% | [10] 33.7%

O=C1Nc2ccccc2C1=NC1CCCCC1
inactive: [1] 107% | [2] 55.5% | [3] 107% | [4] 97.9% | [5] 79.3% | [6] 109% | [7] 108% | [8] 111%

CS(=O)(=O)Nc1ccc(Nc2c3ccccc3nc3cc([N+](=O)[O-])ccc23)cc1
inactive: [1] 20.3% | [2] 16.6% | [3] 16% | [4] 12.6% | [5] 37.7% | [6] 45.4%
active: [7] 2.39% | [8] 4.17%

COc1ccc(Cn2c(C(N)=O)cc3c2-c2nc(N)ncc2CCC3)cc1
inactive: [1] 106% | [2] 82.6% | [3] 108% | [4] 97.1% | [5] 105% | [6] 76.2% | [7] 95.8% | [8] 108%

CN(C)C=Nc1cc(Cl)ccc1Cl
inactive: [1] 97.7% | [2] 100% | [3] 116% | [4] 109% | [5] 96.5% | [6] 105% | [7] 97.4% | [8] 108%

COc1ccc2c(c1)nc(N)c1c3cccnc3cn21
active: [5] -15.7% | [6] -9.56% | [10] 6.83%
inactive: [9] 66.5% | [2] 42.3% | [3] 51.3% | [4] 37.8% | [7] 22.7% | [8] 30.9%

COc1cc(-c2cc(/C=C3\C(=O)Nc4ccc(Cl)cc43)[nH]n2)cc(OC)c1OC
active: [1] 7% | [2] 9.62% | [8] -4.3%
inactive: [3] 27.5% | [4] 23.9% | [5] 17.5% | [6] 41.1% | [7] 10.7% | [10] 20.4%

CC(=O)CSC(C)=O
inactive: [1] 100% | [2] 91.3% | [3] 122% | [4] 97.8% | [5] 91.6% | [6] 99.1% | [7] 94.8% | [8] 105%

Cc1cc(C)c(NC(=O)c2sc3nc4c(cc3c2N)C(=O)CCC4)c(C)c1
inactive: [9] 54.4% | [2] 56.9% | [3] 44.8% | [4] 55.3% | [7] 22.1% | [8] 43% | [10] 10.5%
active: [5] -22.2% | [6] -7.37%

Cc1ccc(NC(=O)NC2CCCCC2)cc1
inactive: [1] 106% | [2] 96% | [3] 110% | [4] 106% | [5] 104% | [6] 98.2% | [7] 98.9% | [8] 102%

COc1cc(Nc2ncnc(Nc3ccc4c(n3)NC(=O)C(C)(C)O4)n2)cc(OC)c1OC
inactive: [1] 18.9% | [4] 14.6% | [7] 25.1% | [8] 33.9%
active: [2] -6.15% | [3] -36.4% | [5] -10.2% | [6] -75.1% | [10] 9.18%

COc1ccc(-c2nsc3c2NC(=O)CC3c2ccc(F)cc2)cc1 (stereo not drawn)
inactive: [1] 51.6% | [2] 48.7% | [3] 38.5% | [4] 47.1% | [5] 24.3% | [6] 53.8% | [7] 45.3% | [8] 21.7%

CC1CC(=O)OC(C)C1 (stereo not drawn)
inactive: [1] 109% | [2] 94.1% | [3] 104% | [4] 110% | [5] 93% | [6] 96.1% | [7] 101%
